Data on two sequences can be found in paper PMC7862700, “An all-to-all approach to the identification of sequence-specific readers for epigenetic DNA modifications on cytosine”.

Holding throughout (assay): DAPPL (digital affinity profiling via proximity ligation, sequencing); 10 mM Tris-HCl pH 7.5, 50 mM NaCl, 1 mM DTT, 4% glycerol, room temperature, 30 min; GST-TFs on glutathione beads, 16-mer random dsDNA library, 0.1% formaldehyde crosslink after washing; high values mean tight binding
Common to all, as to conditions: protein: recombinant; tags: N-terminal GST; dsDNA, one strand shown

One test addresses T1, ELK1 (Homo sapiens, UniProt P19419 1-428).
T1 sequence: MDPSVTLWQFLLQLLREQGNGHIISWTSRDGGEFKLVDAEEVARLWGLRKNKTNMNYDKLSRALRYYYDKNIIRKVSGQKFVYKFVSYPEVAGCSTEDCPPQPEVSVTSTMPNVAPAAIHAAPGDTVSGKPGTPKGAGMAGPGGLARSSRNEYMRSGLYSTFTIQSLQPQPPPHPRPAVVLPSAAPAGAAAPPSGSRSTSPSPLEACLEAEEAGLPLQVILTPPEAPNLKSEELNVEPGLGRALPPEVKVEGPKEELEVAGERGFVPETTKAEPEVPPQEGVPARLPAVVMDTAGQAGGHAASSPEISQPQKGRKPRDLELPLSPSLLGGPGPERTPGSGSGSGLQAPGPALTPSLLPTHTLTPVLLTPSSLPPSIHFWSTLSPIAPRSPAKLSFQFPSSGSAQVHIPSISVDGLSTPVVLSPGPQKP
The gist of the method: (§1)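 Each value of binding signal is a hexamer's read frequency for a factor divided by the same hexamer's frequency in the tag-only sample. Barcoded, bead-captured GST fusions of human transcription factors made in yeast were pooled with that sample and incubated with 200 nmole of a random double-stranded 16-mer DNA library in Tris/NaCl/DTT/glycerol buffer at room temperature for 30 min. Washing, 0.1% formaldehyde crosslinking, proximity ligation, PCR and Illumina NextSeq500 sequencing followed.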

A further test deals with ETV5 (Homo sapiens, UniProt P41161 1-510). The gist of the method: as §1
ETV5, sequence (P41161 whole entry): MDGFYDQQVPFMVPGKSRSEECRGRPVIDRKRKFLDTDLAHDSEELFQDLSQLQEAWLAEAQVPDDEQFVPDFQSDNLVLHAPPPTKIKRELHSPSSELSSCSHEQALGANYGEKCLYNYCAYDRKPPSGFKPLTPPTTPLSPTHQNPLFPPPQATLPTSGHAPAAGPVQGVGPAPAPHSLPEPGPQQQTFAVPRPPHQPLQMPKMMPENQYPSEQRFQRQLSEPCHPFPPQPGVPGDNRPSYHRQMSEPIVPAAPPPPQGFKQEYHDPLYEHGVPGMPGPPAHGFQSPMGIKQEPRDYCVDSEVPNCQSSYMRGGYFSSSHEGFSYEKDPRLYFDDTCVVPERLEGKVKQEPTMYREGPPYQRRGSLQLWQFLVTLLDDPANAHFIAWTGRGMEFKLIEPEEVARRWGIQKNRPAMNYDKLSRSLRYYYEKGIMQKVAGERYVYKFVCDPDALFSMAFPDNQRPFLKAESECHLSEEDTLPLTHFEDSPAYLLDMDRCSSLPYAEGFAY
A further test addresses T2, SPDEF (Homo sapiens, UniProt O95238 1-335).
T2 sequence: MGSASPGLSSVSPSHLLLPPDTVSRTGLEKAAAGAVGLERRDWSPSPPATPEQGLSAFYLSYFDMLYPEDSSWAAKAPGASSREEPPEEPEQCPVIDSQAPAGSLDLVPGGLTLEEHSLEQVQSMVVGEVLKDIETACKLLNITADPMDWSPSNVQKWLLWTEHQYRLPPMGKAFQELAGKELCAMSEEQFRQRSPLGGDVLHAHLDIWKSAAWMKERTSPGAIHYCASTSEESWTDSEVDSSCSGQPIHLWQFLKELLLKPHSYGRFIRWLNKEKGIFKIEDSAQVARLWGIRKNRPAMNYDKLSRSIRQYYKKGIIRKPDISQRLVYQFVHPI
The gist of the method: as §1

A further test has as its target T3, ETV7 (Homo sapiens, UniProt Q9Y603 1-341).
T3 sequence: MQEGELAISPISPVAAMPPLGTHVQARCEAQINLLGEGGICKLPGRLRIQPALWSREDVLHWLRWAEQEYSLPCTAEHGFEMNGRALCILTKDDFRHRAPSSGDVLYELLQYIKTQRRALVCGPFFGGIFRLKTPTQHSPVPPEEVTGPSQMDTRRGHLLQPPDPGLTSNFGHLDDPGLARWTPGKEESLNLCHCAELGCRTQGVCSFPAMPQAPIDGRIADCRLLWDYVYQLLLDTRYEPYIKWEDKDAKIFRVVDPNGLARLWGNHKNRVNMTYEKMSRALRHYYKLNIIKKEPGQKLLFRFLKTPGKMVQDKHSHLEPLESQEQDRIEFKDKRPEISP
The gist of the method: as §1

The next test has as its target T4, ETV3 (Homo sapiens, UniProt P41162-2 1-143).
T4 sequence: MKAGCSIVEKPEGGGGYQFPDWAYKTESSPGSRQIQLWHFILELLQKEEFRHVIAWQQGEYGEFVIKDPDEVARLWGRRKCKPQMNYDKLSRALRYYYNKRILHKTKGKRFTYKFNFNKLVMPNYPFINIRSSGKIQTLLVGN
The gist of the method:
as §1

The next test has as its target T5, GABPA (Homo sapiens, UniProt Q06546 1-454).
T5 sequence: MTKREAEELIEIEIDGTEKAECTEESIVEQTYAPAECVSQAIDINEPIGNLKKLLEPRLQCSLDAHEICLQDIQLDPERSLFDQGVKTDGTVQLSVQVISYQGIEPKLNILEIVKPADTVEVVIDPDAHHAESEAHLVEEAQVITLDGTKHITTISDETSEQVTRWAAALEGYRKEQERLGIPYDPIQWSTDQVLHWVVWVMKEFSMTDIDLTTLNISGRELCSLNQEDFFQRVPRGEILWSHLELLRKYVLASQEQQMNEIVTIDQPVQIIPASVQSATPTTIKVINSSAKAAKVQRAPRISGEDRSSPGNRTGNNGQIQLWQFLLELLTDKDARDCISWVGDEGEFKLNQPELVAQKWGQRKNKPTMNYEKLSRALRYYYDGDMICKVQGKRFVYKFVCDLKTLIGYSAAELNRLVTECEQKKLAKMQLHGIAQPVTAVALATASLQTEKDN
The gist of the method: as §1

The next test concerns the target T6, EHF (Homo sapiens, UniProt Q9NZC4 1-300).
T6 sequence: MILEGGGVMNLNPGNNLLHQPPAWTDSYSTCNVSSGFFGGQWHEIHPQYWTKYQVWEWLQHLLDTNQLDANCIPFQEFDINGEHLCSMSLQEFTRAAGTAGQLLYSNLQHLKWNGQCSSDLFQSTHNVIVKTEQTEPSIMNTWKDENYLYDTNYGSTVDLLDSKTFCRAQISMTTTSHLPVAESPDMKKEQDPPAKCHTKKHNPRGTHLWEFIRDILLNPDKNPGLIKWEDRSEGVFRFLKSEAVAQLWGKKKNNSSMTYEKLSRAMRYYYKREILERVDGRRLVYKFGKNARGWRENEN
In a few lines: as §1

The target of another test is SPI1 (Homo sapiens, UniProt P17947 1-270). In a few lines: as §1
For another test, the target named is T7, SPIC (Homo sapiens, UniProt Q8N5J4 1-248).
T7 sequence: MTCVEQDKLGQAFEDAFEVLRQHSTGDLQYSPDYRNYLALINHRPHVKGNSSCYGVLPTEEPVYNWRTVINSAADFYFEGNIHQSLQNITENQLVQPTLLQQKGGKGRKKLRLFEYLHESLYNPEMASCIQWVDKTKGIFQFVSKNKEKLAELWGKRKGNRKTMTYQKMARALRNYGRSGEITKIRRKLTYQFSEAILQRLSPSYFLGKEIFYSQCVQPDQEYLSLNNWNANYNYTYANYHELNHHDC
In a few lines: as §1

A further test addresses T8, ELK4 (Homo sapiens, UniProt P28324-2 1-405).
T8 sequence: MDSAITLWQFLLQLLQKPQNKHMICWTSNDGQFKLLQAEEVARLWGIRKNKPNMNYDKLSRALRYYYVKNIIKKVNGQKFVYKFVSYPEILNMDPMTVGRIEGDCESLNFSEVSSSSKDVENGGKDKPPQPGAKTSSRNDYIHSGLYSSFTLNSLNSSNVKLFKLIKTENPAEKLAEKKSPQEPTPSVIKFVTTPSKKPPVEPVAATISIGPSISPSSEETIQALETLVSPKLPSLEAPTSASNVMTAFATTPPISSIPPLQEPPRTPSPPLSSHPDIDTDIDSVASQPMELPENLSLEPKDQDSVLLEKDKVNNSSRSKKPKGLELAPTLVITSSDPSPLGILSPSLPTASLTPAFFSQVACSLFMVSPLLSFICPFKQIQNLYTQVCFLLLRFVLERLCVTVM
The gist of the method: as §1

In a further test the target is T9, ERF (Homo sapiens, UniProt P50548 1-548).
T9 sequence: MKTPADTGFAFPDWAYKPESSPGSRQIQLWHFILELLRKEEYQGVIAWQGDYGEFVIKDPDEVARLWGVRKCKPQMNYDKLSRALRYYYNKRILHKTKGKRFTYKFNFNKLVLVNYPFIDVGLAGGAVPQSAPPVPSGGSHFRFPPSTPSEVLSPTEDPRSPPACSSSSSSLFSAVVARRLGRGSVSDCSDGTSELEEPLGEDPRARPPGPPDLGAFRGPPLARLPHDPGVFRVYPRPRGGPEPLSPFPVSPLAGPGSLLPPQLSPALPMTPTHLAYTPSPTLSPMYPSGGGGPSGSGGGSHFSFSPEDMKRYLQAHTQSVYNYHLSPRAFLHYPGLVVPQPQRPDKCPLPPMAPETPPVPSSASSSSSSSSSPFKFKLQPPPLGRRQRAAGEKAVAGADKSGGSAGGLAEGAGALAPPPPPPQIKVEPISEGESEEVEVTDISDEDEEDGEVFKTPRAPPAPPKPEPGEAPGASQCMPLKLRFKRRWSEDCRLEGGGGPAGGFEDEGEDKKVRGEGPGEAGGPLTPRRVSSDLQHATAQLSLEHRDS
The gist of the method: as §1

A further test addresses T10, ETS2 (Homo sapiens, UniProt P15036 1-469).
T10 sequence: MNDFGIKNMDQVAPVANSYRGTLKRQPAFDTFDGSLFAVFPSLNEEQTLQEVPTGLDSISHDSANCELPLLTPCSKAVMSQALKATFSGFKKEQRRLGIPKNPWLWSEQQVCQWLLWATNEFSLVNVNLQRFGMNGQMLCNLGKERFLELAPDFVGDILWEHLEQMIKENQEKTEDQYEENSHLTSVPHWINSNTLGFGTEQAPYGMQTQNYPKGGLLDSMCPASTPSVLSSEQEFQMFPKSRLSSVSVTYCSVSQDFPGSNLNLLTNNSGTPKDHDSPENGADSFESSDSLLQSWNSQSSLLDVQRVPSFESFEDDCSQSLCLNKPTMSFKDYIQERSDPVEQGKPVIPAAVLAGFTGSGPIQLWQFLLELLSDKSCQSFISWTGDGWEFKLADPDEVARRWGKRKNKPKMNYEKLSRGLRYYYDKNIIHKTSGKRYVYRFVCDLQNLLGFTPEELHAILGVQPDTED
The gist of the method:
as §1

With GCCCGG, the binding signal with ELK1 was 1.03 fold enrichment (6-mer frequency, TF over GST control); with ETV5 it was 1.01 fold enrichment (6-mer frequency, TF over GST control); in the test with SPDEF it was 1.06 fold enrichment (6-mer frequency, TF over GST control); with ETV7 it was 1.01 fold enrichment (6-mer frequency, TF over GST control); with ETV3, 1.07 fold enrichment (6-mer frequency, TF over GST control).

For the sequence ATAGGG, the binding signal with ELK1 is 1.01 fold enrichment (6-mer frequency, TF over GST control); with GABPA, 1.03 fold enrichment (6-mer frequency, TF over GST control); in the test with EHF, 1.01 fold enrichment (6-mer frequency, TF over GST control); with SPI1, 1.19 fold enrichment (6-mer frequency, TF over GST control); with ETV5 it was 1.03 fold enrichment (6-mer frequency, TF over GST control); with SPIC, 1.08 fold enrichment (6-mer frequency, TF over GST control). For the same sequence, the binding signal in the test with ELK4 is 1.06 fold enrichment (6-mer frequency, TF over GST control); with ERF it was 1.14 fold enrichment (6-mer frequency, TF over GST control); with ETS2, 1.01 fold enrichment (6-mer frequency, TF over GST control); with SPDEF, 1.01 fold enrichment (6-mer frequency, TF over GST control); in the test with ETV7 it was 1.09 fold enrichment (6-mer frequency, TF over GST control).
